Shown are actives, neighbours in structure and some others; about 8% of the full set was active somewhere.
TSHR antagonist: blocks TSH signaling through the human TSH receptor. P16473. TSHR-expressing cells, TSH-stimulated cAMP HTRF, 2 h; hits give low values. 330,000 tested, 0.2% active. activity change, negative = inhibition, % at 11.5 µM;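 active = activity change below a set negative limit, meaning inhibition stronger than a set level, cut at about -70% in these data; inconclusive = activity change between two set negative limits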
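TSHR-expressing cells, 200/well, pre-treated with compound, then stimulated with EC80 TSH (4nM final) for 2 hours at 37 deg C. cAMP measured by competitive HTRF: anti-cAMP cryptate antibody in lysis buffer plus cAMP-d2, read after 30 minutes at room temperature.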
Coupling enz: counter-screen for Giardia aldolase inhibitors: coupling enzyme system; coupling enzyme system counterscreen, AmpLite Red fluorescence; activity change, negative = inhibition, % at 58.2 µM, hits read low; 290,000 tested, 0.67% active; in the data active = activity change below about -30%
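Counterscreen lacking aldolase: glyceraldehyde-3-phosphate coupling-enzyme reagent preincubated 10 min at RT with compound (at 57.5 uM final), then substrate/coupling system with AmpLite Red added; fluorescence read at 525/598 nm after 20 min RT.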
Gal4-VP16 FLuc: Gal4-VP16 reporter inhibition counter-screen; Potency, µM (top dose mostly 53.6 µM), for the others: at the top dose activity, negative = inhibition, hits mostly inhibitors; AID 2546; Drosophila S2 Gal4-VP16 UAS-luciferase, luminescence, 20 h; 310,000 tested, 3.5% active;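 note: Gal4-VP16 expression switched on by copper sulfate through the metallothionein promoter; potency is the fitted concentration of half-maximal effect; nearly all actives have a fitted effect of over 50% in size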
ELG1 repair inh: blocks ELG1-dependent DNA repair in HEK293T cells | HEK293T ELG1-luciferase reporter, luminescence, 16 h; DNA damage induced by 5-fluorouridine | AID 504467 | 330,000 tested, 2.3% active | Potency, µM (highest dose often 46.1 µM), for inactives: at the highest dose activity change, negative = inhibition, most hits filed as inhibitors; note: potency is the fitted concentration of half-maximal effect; nearly all actives have a fitted effect of over 55% in size
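Cells (2,000 per well) received 5-fluorouridine plus test compound or DMSO and were incubated 16 hr at 37 °C, 5% CO2. Luciferase activity was read by luminescence 30 min after ONE-Glo addition; signal suppression marked inhibition of damage-induced ELG1 function.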
RORg inh: blocks mouse ROR gamma transcriptional activity; P51450; Drosophila S2 Gal4-RORgamma UAS-luciferase reporter, 20 h; Potency, µM (titrated, usually from 53.6 µM), for inactives: at the top dose activity change, negative = inhibition, most hits filed as inhibitors; 310,000 tested, 5.4% active; note: potency is the fitted concentration of half-maximal effect; nearly all actives have a fitted effect of over 60% in size
Target sequence (P51450 whole entry, looked up, the tested form may be a part): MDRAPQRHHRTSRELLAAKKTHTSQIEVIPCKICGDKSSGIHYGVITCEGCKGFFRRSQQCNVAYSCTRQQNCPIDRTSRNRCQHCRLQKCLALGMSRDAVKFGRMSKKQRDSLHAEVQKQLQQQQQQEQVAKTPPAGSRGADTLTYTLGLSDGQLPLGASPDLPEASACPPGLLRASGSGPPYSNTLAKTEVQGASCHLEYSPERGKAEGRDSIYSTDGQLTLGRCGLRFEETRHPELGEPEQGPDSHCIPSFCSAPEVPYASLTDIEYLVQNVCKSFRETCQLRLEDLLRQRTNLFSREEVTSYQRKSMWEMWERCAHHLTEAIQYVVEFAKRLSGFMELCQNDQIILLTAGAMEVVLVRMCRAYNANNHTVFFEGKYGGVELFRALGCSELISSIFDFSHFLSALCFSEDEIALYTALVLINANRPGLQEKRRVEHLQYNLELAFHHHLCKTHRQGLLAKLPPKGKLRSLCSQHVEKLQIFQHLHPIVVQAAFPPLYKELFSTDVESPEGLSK
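ROR gamma transcriptional activity was tracked as Gal4-UAS luciferase output in stably transfected Drosophila Schneider cells, with compound added 1 hr before 700 uM copper sulfate induction and a 20 hr ambient-temperature incubation.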
Active calls of the source: *; ! = repeats disagree; [ ] = remark or other dose. Unless noted, calls come from the whole dose curve; as a rule, active = well fitted curve in the direction sought with a large enough effect; inconclusive = small, poorly fitted or top-dose-only effect, or another doubt; inactive = no such curve, though single readings can be large; an effect the other way counts as inactive or inconclusive. % is set by controls: 0 for no effect and ±100 for the full control effect.

For Cc1ccc(NC(=O)c2ccccc2NS(=O)(=O)c2ccc(Cl)s2)cc1 the results were TSHR antagonist inconclusive, Coupling enz 8, Gal4-VP16 FLuc 20µM*, ELG1 repair inh inconclusive and RORg inh inconclusive.
`COc1cccc(-c2csc(N3CCN(C(=S)Nc4ccccc4C)CC3)n2)c1` gave TSHR antagonist -5, Coupling enz 0, Gal4-VP16 FLuc inconclusive, ELG1 repair inh 7% and RORg inh 7.1µM*.
For Cc1nn2c(=O)cc(CSc3nc4ccccc4[nH]3)nc2s1 the results were TSHR antagonist 26, Coupling enz 0, Gal4-VP16 FLuc -11%, ELG1 repair inh 2% and RORg inh 4µM*.
COC(=O)COc1ccccc1C(=O)Nc1ccc(OC)cc1 was read as TSHR antagonist 3, Coupling enz -5, Gal4-VP16 FLuc -7%, ELG1 repair inh 11% and RORg inh 18%.
`CC(=O)N1CCCc2cc(S(=O)(=O)CCC(=O)N3CCN(c4cccc(C)c4)C(C)C3)ccc21` (stereo not given) gave TSHR antagonist 5, Coupling enz 0, Gal4-VP16 FLuc 4%, ELG1 repair inh 21µM* and RORg inh 14%.
For CC1(C)CC(=O)C=C(NC2=CC3OC(c4ccccc4)OCC3OC2=O)C1 (stereo not given) the results were TSHR antagonist -7, Coupling enz 1, Gal4-VP16 FLuc 11µM*, ELG1 repair inh 13µM* and RORg inh inconclusive.
Screening CCOc1ccccc1CN1CCNC(=O)C1CC(=O)NCc1ccccn1 (stereo not given) returned TSHR antagonist -2, Gal4-VP16 FLuc inconclusive, ELG1 repair inh 20% and RORg inh 11µM*.
Screening Cc1ccc(C(=O)N2CCC(C(=O)c3c(C)cc(C)cc3C)CC2)cc1 returned TSHR antagonist 1, Coupling enz 4, Gal4-VP16 FLuc 3%, ELG1 repair inh 16µM* and RORg inh -6%.
`O=C1c2ccccc2C(=O)C12OC2c1cccc2ccccc12` (stereo not given) gave TSHR antagonist 0, Coupling enz -58*, Gal4-VP16 FLuc 14µM*, ELG1 repair inh 4% and RORg inh inconclusive.
For O=C(CSCc1ccc(F)cc1)Nc1ccc(N2CCOCC2)cc1N1CCOCC1 the results were TSHR antagonist 15 and ELG1 repair inh inconclusive.
For Fc1cccc(NC(=S)N2CCc3ccccc32)c1 the results were TSHR antagonist 12, Gal4-VP16 FLuc inconclusive, ELG1 repair inh 15% and RORg inh 8.9µM*.
Cc1cc(C)n(-c2nc3ccccc3nc2N2CCCC2)n1 was read as TSHR antagonist 5, Coupling enz 3, Gal4-VP16 FLuc -1%, ELG1 repair inh 0% and RORg inh -17%.
Cc1ccc(S(=O)(=O)Oc2ccccc2/C=N/Nc2ccc(C(=O)O)cc2)cc1 was read as TSHR antagonist -3, Coupling enz 1, Gal4-VP16 FLuc 7%, ELG1 repair inh inconclusive and RORg inh -17%.
Screening Clc1ccc2[nH]c3c(N4CCC5(CC4)OCCO5)ncnc3c2c1 returned TSHR antagonist -21, Coupling enz -4, Gal4-VP16 FLuc inconclusive, ELG1 repair inh inconclusive and RORg inh inconclusive.
For N#Cc1ccc(CSc2nnc(-c3ccncc3)n2CCc2ccccc2)cc1 the results were TSHR antagonist -5, Coupling enz 0, Gal4-VP16 FLuc -8%, ELG1 repair inh 23µM* and RORg inh -13%.
Screening COc1ccc(C(=O)CC(=O)C(=O)Nc2cc(Cl)c(OC)cc2OC)cc1 returned TSHR antagonist -8, Coupling enz -2, Gal4-VP16 FLuc -6%, ELG1 repair inh -7% and RORg inh inconclusive.
For CNC(=O)COc1coc(CN2CCN(c3ccccc3OC)CC2)cc1=O the results were TSHR antagonist -8, Gal4-VP16 FLuc -3%, ELG1 repair inh -13% and RORg inh inconclusive.
Screening CC(C)CCNC(=O)CCCOc1cc(=O)n(C)c2ccccc12 returned TSHR antagonist 2, Coupling enz 3, Gal4-VP16 FLuc 11%, ELG1 repair inh inconclusive and RORg inh 13µM*.
`C/C=C1/C(=O)C[C@H]2[C@@H]3CCC4=CC(=O)CC[C@]4(C)[C@H]3CC[C@]12C` gave Gal4-VP16 FLuc -10% and RORg inh -7%.
Screening CCOc1cc(C(=S)N2CCCCC2)ccc1OS(=O)(=O)c1ccc(Br)cc1 returned TSHR antagonist -2, Coupling enz -1, Gal4-VP16 FLuc -12%, ELG1 repair inh -2% and RORg inh 7.1µM*.
COC(=O)CNC(c1ccccc1)c1cc(Br)ccc1NC(=O)CCN1CCOCC1 (stereo not given) was read as TSHR antagonist 5, Coupling enz -1, Gal4-VP16 FLuc 14µM*, ELG1 repair inh 6% and RORg inh inconclusive.
For COc1ccc(/C=N\NC(=O)c2c(C)nc3ccc(Br)cn23)cc1 the results were TSHR antagonist 3, Coupling enz -1, Gal4-VP16 FLuc -102%, ELG1 repair inh -3% and RORg inh 10µM*.
O=C1C=C(Nc2cccc3cccnc23)c2ccccc2C1=O was read as TSHR antagonist -6, Coupling enz -65*, Gal4-VP16 FLuc 10µM*, ELG1 repair inh inconclusive and RORg inh 10µM*.
`CN(C)c1ccc(C(=S)Nc2ccccc2)cc1` gave TSHR antagonist 10, Coupling enz 3, Gal4-VP16 FLuc inconclusive, ELG1 repair inh inconclusive and RORg inh 13µM*.
For Cc1ccc(NC(=S)Nc2ccc(S(=O)(=O)Nc3ncccn3)cc2)cc1Cl the results were TSHR antagonist 4, Coupling enz 0, Gal4-VP16 FLuc inconclusive, ELG1 repair inh 0% and RORg inh 32µM*.
For CC1CCC2(CC1)NC(=O)N(CC(=O)NCCc1ccc(F)cc1)C2=O (stereo not given) the results were TSHR antagonist -12 and ELG1 repair inh 2%.
`O=C(O)c1cccc(N/N=C/c2cc(Br)cc(Br)c2O)c1` gave TSHR antagonist -25, Coupling enz 3, Gal4-VP16 FLuc -17%, ELG1 repair inh inconclusive and RORg inh inconclusive.
`COc1ccc(N2CC(C(=O)OCC(=O)Nc3cccc(C)c3)CC2=O)cc1` (stereo not given) gave TSHR antagonist -4, Coupling enz 2, Gal4-VP16 FLuc 1%, ELG1 repair inh 0% and RORg inh 4%.
`COc1cccc(C(=O)Nc2cc(NC(=O)c3cccs3)ccc2C)c1` gave TSHR antagonist -10, Coupling enz -1, Gal4-VP16 FLuc -7%, ELG1 repair inh inconclusive and RORg inh -5%.
`O=C(N/N=C/C=C/c1ccccc1)c1ccc(Br)cc1` gave TSHR antagonist -6, Coupling enz -1, Gal4-VP16 FLuc 4.5µM*, ELG1 repair inh 2% and RORg inh 3.2µM*.
CC(=O)OCOC(=O)CNc1ccccc1OCCOc1ccccc1NCC(=O)OCOC(C)=O was read as Coupling enz 0, Gal4-VP16 FLuc 0% and RORg inh inconclusive.
COC(=O)CSc1cc(C(=O)c2nccn2C)c2ccccc2n1 was read as TSHR antagonist -6, Coupling enz -1, Gal4-VP16 FLuc -3%, ELG1 repair inh -2% and RORg inh 14%.
